# Assays:
# Experiment in all cases: DAPPL (digital affinity profiling via proximity ligation, sequencing); 10 mM Tris-HCl pH 7.5, 50 mM NaCl, 1 mM DTT, 4% glycerol, room temperature, 30 min; GST-TFs on glutathione beads, 16-mer random dsDNA library, 0.1% formaldehyde crosslink after washing; high values mean tight binding
# Conditions in all cases: protein: recombinant; tags: N-terminal GST; dsDNA, one strand shown
# ERF = target: T1, ERF (Homo sapiens, UniProt P50548 1-548)
# T1 sequence: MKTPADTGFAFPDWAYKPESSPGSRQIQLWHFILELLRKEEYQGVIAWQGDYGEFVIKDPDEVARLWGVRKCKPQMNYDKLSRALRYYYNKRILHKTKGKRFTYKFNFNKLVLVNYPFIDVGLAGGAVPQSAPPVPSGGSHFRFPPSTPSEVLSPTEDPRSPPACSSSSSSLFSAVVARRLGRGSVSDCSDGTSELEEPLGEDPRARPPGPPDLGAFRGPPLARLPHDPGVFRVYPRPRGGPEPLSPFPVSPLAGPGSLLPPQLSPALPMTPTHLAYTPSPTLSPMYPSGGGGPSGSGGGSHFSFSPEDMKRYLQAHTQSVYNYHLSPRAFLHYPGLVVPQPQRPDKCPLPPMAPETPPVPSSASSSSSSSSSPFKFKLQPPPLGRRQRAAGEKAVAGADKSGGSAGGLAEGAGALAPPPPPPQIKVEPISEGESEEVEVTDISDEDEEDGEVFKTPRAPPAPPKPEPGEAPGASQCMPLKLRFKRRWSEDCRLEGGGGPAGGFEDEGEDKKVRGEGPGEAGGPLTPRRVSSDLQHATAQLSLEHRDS
# Summary of the method: (§1)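 Binding signal is defined as a hexamer's read frequency for one factor over its frequency for the tag-only sample. To obtain reads, GST-fused human transcription factors were expressed in yeast, captured on glutathione beads, barcoded with DNA and pooled with that sample. Pools met 200 nmole of a 16-mer random double-stranded DNA library in Tris/NaCl/DTT/glycerol buffer for 30 min at room temperature before washing, 0.1% formaldehyde crosslinking, proximity ligation (BsaI/T4 ligase, 1 h, 37 °C), PCR and Illumina NextSeq500 sequencing.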
# ETV3L = target: T2, ETV3L (Homo sapiens, UniProt Q6ZN32 1-361)
# T2 sequence: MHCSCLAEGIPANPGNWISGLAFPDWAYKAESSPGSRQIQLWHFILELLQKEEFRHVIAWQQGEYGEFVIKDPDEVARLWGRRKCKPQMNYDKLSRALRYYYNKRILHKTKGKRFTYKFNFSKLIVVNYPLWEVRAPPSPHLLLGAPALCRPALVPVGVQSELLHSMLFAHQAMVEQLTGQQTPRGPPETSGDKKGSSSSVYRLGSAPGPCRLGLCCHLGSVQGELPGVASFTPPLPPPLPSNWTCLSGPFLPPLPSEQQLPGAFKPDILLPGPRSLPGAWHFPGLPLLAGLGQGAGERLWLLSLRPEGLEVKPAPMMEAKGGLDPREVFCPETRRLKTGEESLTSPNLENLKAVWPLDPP
# Summary of the method: as §1
# ETS2 = target: T3, ETS2 (Homo sapiens, UniProt P15036 1-469)
# T3 sequence: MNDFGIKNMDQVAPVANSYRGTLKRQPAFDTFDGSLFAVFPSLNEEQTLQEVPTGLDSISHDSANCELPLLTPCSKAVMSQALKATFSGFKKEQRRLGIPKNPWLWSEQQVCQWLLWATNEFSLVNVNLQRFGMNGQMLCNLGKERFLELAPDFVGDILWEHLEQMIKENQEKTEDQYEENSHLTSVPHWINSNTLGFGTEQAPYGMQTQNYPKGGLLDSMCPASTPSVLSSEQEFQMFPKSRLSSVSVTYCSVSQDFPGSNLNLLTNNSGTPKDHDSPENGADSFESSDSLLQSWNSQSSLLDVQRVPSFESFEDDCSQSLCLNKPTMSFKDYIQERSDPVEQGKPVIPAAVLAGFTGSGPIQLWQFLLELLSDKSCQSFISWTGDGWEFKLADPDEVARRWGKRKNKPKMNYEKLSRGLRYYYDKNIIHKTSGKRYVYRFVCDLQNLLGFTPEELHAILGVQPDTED
# Summary of the method: as §1
# SPDEF = target: T4, SPDEF (Homo sapiens, UniProt O95238 1-335)
# T4 sequence: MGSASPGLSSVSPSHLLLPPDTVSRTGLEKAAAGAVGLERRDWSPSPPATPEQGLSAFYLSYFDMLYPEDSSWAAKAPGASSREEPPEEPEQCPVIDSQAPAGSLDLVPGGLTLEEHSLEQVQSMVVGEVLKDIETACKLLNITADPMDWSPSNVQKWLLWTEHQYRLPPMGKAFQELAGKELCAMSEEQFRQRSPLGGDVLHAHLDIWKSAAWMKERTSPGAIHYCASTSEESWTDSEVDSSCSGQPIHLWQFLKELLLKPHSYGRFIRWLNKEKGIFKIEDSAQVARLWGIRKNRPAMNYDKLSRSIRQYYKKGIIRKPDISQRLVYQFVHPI
# Summary of the method: as §1
# ETV7 = target: T5, ETV7 (Homo sapiens, UniProt Q9Y603 1-341)
# T5 sequence: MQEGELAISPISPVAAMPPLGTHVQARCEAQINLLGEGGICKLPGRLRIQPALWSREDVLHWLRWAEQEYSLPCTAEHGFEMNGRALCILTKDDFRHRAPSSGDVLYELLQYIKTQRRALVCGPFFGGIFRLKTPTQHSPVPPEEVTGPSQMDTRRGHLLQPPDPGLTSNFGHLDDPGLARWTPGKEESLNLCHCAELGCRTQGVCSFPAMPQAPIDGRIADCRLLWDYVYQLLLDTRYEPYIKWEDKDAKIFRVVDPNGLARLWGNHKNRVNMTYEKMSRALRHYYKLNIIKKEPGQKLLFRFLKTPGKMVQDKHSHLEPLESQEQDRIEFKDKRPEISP
# Summary of the method: as §1
# ELF5 = target: T6, ELF5 (Homo sapiens, UniProt Q9UKW6-2 1-255)
# T6 sequence: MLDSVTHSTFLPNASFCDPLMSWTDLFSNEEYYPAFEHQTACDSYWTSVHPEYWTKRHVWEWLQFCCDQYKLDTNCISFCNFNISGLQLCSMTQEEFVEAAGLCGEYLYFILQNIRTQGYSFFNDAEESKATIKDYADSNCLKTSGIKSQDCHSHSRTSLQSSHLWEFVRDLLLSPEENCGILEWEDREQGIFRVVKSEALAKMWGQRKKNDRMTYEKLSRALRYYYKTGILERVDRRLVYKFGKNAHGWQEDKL
# Summary of the method: as §1
# ETV3 = target: T7, ETV3 (Homo sapiens, UniProt P41162-2 1-143)
# T7 sequence: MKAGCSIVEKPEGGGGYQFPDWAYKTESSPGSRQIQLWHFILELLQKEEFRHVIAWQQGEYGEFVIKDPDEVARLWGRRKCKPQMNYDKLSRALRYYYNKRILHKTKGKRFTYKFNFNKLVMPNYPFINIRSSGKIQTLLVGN
# Summary of the method: as §1
# ETV6 = ETV6 (Homo sapiens, UniProt P41212 1-452)
# Chain of ETV6 (P41212 whole entry): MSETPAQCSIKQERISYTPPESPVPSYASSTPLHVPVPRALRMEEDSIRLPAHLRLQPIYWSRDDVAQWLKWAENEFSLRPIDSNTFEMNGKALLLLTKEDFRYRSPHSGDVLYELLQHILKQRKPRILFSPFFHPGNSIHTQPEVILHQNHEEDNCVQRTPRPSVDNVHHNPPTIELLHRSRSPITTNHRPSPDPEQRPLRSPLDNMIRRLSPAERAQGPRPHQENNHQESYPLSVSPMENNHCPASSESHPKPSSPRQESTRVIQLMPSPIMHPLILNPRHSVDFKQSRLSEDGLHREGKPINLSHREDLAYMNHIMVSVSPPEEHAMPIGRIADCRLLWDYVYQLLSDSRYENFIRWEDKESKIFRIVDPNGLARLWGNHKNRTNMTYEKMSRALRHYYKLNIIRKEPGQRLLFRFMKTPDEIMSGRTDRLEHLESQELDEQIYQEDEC
# Summary of the method: as §1
sequence,measurement,setting,value
CACTTG,binding signal,ERF,"1.41 fold enrichment (6-mer frequency, TF over GST control)"
same,binding signal,ETV3L,"1.22 fold enrichment (6-mer frequency, TF over GST control)"
same,binding signal,ETS2,"1.32 fold enrichment (6-mer frequency, TF over GST control)"
same,binding signal,SPDEF,"1.35 fold enrichment (6-mer frequency, TF over GST control)"
same,binding signal,ETV7,"1.37 fold enrichment (6-mer frequency, TF over GST control)"
same,binding signal,ELF5,"1.33 fold enrichment (6-mer frequency, TF over GST control)"
same,binding signal,ETV3,"1.39 fold enrichment (6-mer frequency, TF over GST control)"
same,binding signal,ETV6,"1.31 fold enrichment (6-mer frequency, TF over GST control)"
TGCATA,binding signal,ERF,"1.09 fold enrichment (6-mer frequency, TF over GST control)"
same,binding signal,ETV3L,"1.23 fold enrichment (6-mer frequency, TF over GST control)"
same,binding signal,ETS2,"1.17 fold enrichment (6-mer frequency, TF over GST control)"
same,binding signal,SPDEF,"1.18 fold enrichment (6-mer frequency, TF over GST control)"
same,binding signal,ETV7,"1.23 fold enrichment (6-mer frequency, TF over GST control)"
same,binding signal,ELF5,"1.06 fold enrichment (6-mer frequency, TF over GST control)"
same,binding signal,ETV3,"1.11 fold enrichment (6-mer frequency, TF over GST control)"
same,binding signal,ETV6,"1.05 fold enrichment (6-mer frequency, TF over GST control)"
CCACTG,binding signal,ERF,"1.22 fold enrichment (6-mer frequency, TF over GST control)"
same,binding signal,ETV3L,"1.15 fold enrichment (6-mer frequency, TF over GST control)"
same,binding signal,ETS2,"1.16 fold enrichment (6-mer frequency, TF over GST control)"
same,binding signal,SPDEF,"1.14 fold enrichment (6-mer frequency, TF over GST control)"
same,binding signal,ETV7,"1.1 fold enrichment (6-mer frequency, TF over GST control)"
same,binding signal,ELF5,"1.09 fold enrichment (6-mer frequency, TF over GST control)"
same,binding signal,ETV3,"1.15 fold enrichment (6-mer frequency, TF over GST control)"
same,binding signal,ETV6,"1.22 fold enrichment (6-mer frequency, TF over GST control)"
ATACTT,binding signal,ERF,"1.66 fold enrichment (6-mer frequency, TF over GST control)"
same,binding signal,ETV3L,"1.59 fold enrichment (6-mer frequency, TF over GST control)"
same,binding signal,ETS2,"1.59 fold enrichment (6-mer frequency, TF over GST control)"
same,binding signal,SPDEF,"1.63 fold enrichment (6-mer frequency, TF over GST control)"
same,binding signal,ETV7,"1.69 fold enrichment (6-mer frequency, TF over GST control)"
same,binding signal,ELF5,"1.84 fold enrichment (6-mer frequency, TF over GST control)"
same,binding signal,ETV3,"1.63 fold enrichment (6-mer frequency, TF over GST control)"
same,binding signal,ETV6,"1.87 fold enrichment (6-mer frequency, TF over GST control)"
ATGTGT,binding signal,ERF,"1.15 fold enrichment (6-mer frequency, TF over GST control)"
same,binding signal,ETV3L,"1.1 fold enrichment (6-mer frequency, TF over GST control)"
same,binding signal,ETS2,"1.17 fold enrichment (6-mer frequency, TF over GST control)"
same,binding signal,SPDEF,"1.23 fold enrichment (6-mer frequency, TF over GST control)"
same,binding signal,ETV7,"1.09 fold enrichment (6-mer frequency, TF over GST control)"
same,binding signal,ELF5,"1.04 fold enrichment (6-mer frequency, TF over GST control)"
same,binding signal,ETV3,"1.01 fold enrichment (6-mer frequency, TF over GST control)"
same,binding signal,ETV6,"1.12 fold enrichment (6-mer frequency, TF over GST control)"
GCTACG,binding signal,ERF,"1.29 fold enrichment (6-mer frequency, TF over GST control)"
same,binding signal,ETV3L,"1.16 fold enrichment (6-mer frequency, TF over GST control)"
same,binding signal,ETS2,"1.11 fold enrichment (6-mer frequency, TF over GST control)"
same,binding signal,SPDEF,"1.04 fold enrichment (6-mer frequency, TF over GST control)"
same,binding signal,ETV7,"1.23 fold enrichment (6-mer frequency, TF over GST control)"
same,binding signal,ELF5,"1.1 fold enrichment (6-mer frequency, TF over GST control)"
same,binding signal,ETV3,"1.05 fold enrichment (6-mer frequency, TF over GST control)"
same,binding signal,ETV6,"1.23 fold enrichment (6-mer frequency, TF over GST control)"
AATTTG,binding signal,ERF,"1.28 fold enrichment (6-mer frequency, TF over GST control)"
same,binding signal,ETV3L,"1.3 fold enrichment (6-mer frequency, TF over GST control)"
same,binding signal,ETS2,"1.32 fold enrichment (6-mer frequency, TF over GST control)"
same,binding signal,SPDEF,"1.24 fold enrichment (6-mer frequency, TF over GST control)"
same,binding signal,ETV7,"1.38 fold enrichment (6-mer frequency, TF over GST control)"
same,binding signal,ELF5,"1.33 fold enrichment (6-mer frequency, TF over GST control)"
same,binding signal,ETV3,"1.39 fold enrichment (6-mer frequency, TF over GST control)"
same,binding signal,ETV6,"1.22 fold enrichment (6-mer frequency, TF over GST control)"
TATTAG,binding signal,ERF,"1 fold enrichment (6-mer frequency, TF over GST control)"
same,binding signal,ETV3L,"1.04 fold enrichment (6-mer frequency, TF over GST control)"
same,binding signal,ETS2,"1.06 fold enrichment (6-mer frequency, TF over GST control)"
same,binding signal,SPDEF,"1.06 fold enrichment (6-mer frequency, TF over GST control)"
same,binding signal,ETV7,"1.03 fold enrichment (6-mer frequency, TF over GST control)"
same,binding signal,ELF5,"1.06 fold enrichment (6-mer frequency, TF over GST control)"
same,binding signal,ETV3,"1.05 fold enrichment (6-mer frequency, TF over GST control)"
same,binding signal,ETV6,"1.05 fold enrichment (6-mer frequency, TF over GST control)"
TTGCTC,binding signal,ERF,"1.44 fold enrichment (6-mer frequency, TF over GST control)"
same,binding signal,ETV3L,"1.28 fold enrichment (6-mer frequency, TF over GST control)"
same,binding signal,ETS2,"1.33 fold enrichment (6-mer frequency, TF over GST control)"
same,binding signal,SPDEF,"1.2 fold enrichment (6-mer frequency, TF over GST control)"
same,binding signal,ETV7,"1.59 fold enrichment (6-mer frequency, TF over GST control)"
same,binding signal,ELF5,"1.18 fold enrichment (6-mer frequency, TF over GST control)"
same,binding signal,ETV3,"1.2 fold enrichment (6-mer frequency, TF over GST control)"
same,binding signal,ETV6,"1.22 fold enrichment (6-mer frequency, TF over GST control)"

# Reference: paper PMC7862700, “An all-to-all approach to the identification of sequence-specific readers for epigenetic DNA modifications on cytosine”
